Each compound was assayed against Tyrosine-protein kinase Lck (Homo sapiens) (UniProt P06239). Details: at 10 µM.
Tyrosine-protein kinase Lck (Homo sapiens), sequence (P06239 2-509 limits assumed): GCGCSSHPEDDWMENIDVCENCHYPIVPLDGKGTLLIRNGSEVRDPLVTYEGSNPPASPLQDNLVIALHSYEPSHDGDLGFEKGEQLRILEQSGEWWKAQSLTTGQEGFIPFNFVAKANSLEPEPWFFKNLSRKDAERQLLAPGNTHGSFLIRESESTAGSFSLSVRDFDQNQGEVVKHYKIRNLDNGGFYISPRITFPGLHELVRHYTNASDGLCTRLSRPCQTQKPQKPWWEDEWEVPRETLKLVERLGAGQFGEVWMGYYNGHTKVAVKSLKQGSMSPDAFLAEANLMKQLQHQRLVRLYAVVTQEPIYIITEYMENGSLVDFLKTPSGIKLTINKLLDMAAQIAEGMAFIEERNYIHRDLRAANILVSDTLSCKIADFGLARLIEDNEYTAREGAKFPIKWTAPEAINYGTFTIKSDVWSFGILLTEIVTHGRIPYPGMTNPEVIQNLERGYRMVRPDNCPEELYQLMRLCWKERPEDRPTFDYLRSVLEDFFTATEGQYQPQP

Structure (SMILES) | residual activity
NC(=O)c1ccc2[nH]c(-c3ccc(Oc4ccc(Cl)cc4)cc3)nc2c1 | 72%
Cc1nc(-c2ccccc2)c(-c2ccncc2)o1 | 59%
CCOc1cc2ncnc(Nc3cccc(Br)c3)c2cc1OCC | 4%
CC(C)n1cnc2/c(=N/c3cccc(Cl)c3)nc(NCCO)[nH]c21 | 37%
Nc1nc(Nc2ccc(S(N)(=O)=O)cc2)nn1C(=S)Nc1c(F)cccc1F | 16%
Cc1ccc(S(=O)(=O)/C=C/C#N)cc1 | 94%
Ic1cccc(CSc2nnc(-c3ccncc3)o2)c1 | 66%
O=C1NC(=O)c2c1c1c3ccccc3[nH]c1c1[nH]c3cc(Br)ccc3c21 | 62%
O=C1NC(=O)/C(=C\c2ccc3nccnc3c2)S1 | 84%
CCN(CC)CCCCN1c2ccccc2Oc2ccc(Cl)cc21 | 120%
COc1cccc(-c2cc(=O)c3ccccc3o2)c1N | 85%
O=C1c2ccccc2-[n+]2ccc3c([nH]c4ccccc43)c21 | 69%
Oc1ccc(-c2nc(-c3ccc(F)cc3)c(-c3ccncc3)[nH]2)cc1 | 45%
Cc1nc2cc3nc(-c4cccs4)cnc3cc2n1C | 54%
COc1ccc(C(=O)Nc2sc3c(c2C(N)=O)CCCC3)cc1OC | 103%
Cn1cc(/C=C2\C(=O)Nc3ccc(S(N)(=O)=O)cc32)c2ccccc21 | 14%
Nc1ccc2ncnc(NCCc3ccc(Oc4ccccc4)cc3)c2c1 | 45%
CO[C@H]1C[C@@H]2CC[C@@H](C)[C@@](O)(O2)C(=O)C(=O)N2CCCC[C@H]2C(=O)O[C@H]([C@H](C)C[C@@H]2CC[C@@H](O)[C@H](OC)C2)CC(=O)[C@H](C)/C=C(\C)[C@@H](O)[C@@H](OC)C(=O)[C@H](C)C[C@H](C)/C=C/C=C/C=C/1C | 80%

Structure (SMILES) | residual activity
CCC(=O)Nc1ccc2ncnc(Nc3cccc(Br)c3)c2c1 | 67%
O=C(Nc1cccc(Nc2cc(Nc3cccc(C(F)(F)F)c3)ncn2)c1)C1CC1 | 29%
O=[N+]([O-])c1ccc(-c2nc(-c3ccc(F)cc3)c(-c3ccncc3)[nH]2)cc1 | 86%
O=c1c2ccccc2[nH]c(=S)n1CCN1CCC(=C(c2ccc(F)cc2)c2ccc(F)cc2)CC1 | 107%
COc1cc2ncnc(Nc3ccc(NC(=O)c4ccccc4)cc3)c2cc1OC | 17%
COc1ccc(OC)c2c(=S)c3ccccc3[nH]c12 | 101%
O=C(O)c1ccc2c3c1cccc3c(=O)n1c3ccccc3nc21 | 109%
Cn1cnc2cc3c(Nc4cccc(Br)c4)ncnc3cc21 | 24%
COc1ccc(S(=O)(=O)N(CCO)c2ccccc2CN(C)C/C=C/c2ccc(Cl)cc2)cc1 | 51%
CNc1cc2c(Nc3cccc(Br)c3)ncnc2cn1 | 19%
COc1cc2ncnc(N3CCN(C(=O)Nc4ccc(Oc5ccccc5)cc4)CC3)c2cc1OC | 59%
O=C(Nc1cccc(Nc2nccc(Nc3cccc(C(F)(F)F)c3)n2)c1)C1CC1 | 19%
c1ccc(-c2n[nH]cc2-c2ccnc3ccccc23)nc1 | 71%
O=c1cc(-c2cccc3c2Sc2ccccc2S3)oc(N2CCOCC2)c1 | 94%
O=Nc1c(-c2c(O)[nH]c3ccccc23)[nH]c2ccccc12 | 6%
Nc1n[nH]c2nnc(-c3c(-c4ccccc4)nn4ccccc34)cc12 | 58%
CC(=O)O/N=C1\C(=C2\C(=O)Nc3cc(Br)ccc32)Nc2ccccc21 | 13%

From ChEMBL document CHEMBL2218924, “A broad activity screen in support of a chemogenomic map for kinase signalling research and drug discovery” (Biochem J, 2013)
